This passage reports Potency results from PubChem BioAssay (NCATS).

Inconclusive results are not listed. A call without a number means that no potency is given here. Activity calls are given as the source filed them. Calls come from the whole dose curve.
Potency is the fitted concentration of half-maximal effect.

The assay in a line: NCATS anti-infectives library activity on the primary C. elegans qHTS viability assay (AID 1745855). Conditions: C. elegans worm area imaging, day 7; series mostly up to 41.8 µM. In a few lines:
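Viability is taken from GFP fluorescence of PE254-GFP-FLuc C. elegans imaged by laser cytometry over 7 days. Ten L1 worms per well grow at 21 °C on TOP10 E. coli capsules with titrated compound; levamisole marks toxicity.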
(Quantitative high-throughput screening tests each substance at several concentrations.)
Consider `Cc1cccc(C)c1N(CC(=O)Nc1ccc(-c2ncon2)cc1)C(=O)C1CCS(=O)(=O)CC1`, for which the Potency entry was “inactive”.

Turning to `O=C(O)[C@H]1C2CCC(CC2)[C@@H]1Nc1nc(-c2c[nH]c3ncc(F)cc23)ncc1F`, the Potency result was “inactive”.

Turning to `C[C@@]1(F)[C@H](O)[C@@H](CO)O[C@H]1n1ccc(=O)[nH]c1=O`, the Potency result was “inactive”.

As for `O=C(O[C@@H]1Cc2c(O)cc(O)cc2O[C@@H]1c1cc(O)c(O)c(O)c1)c1cc(O)c(O)c(O)c1`, the Potency is 0.163 µM (active).

As for `[N-]=[N+]=NCc1cccc(/C(O)=C\C(=O)C(=O)O)c1`, the Potency result is “inactive”.

`CC(C)(C)c1cc(C(=O)/C(C#N)=N/Nc2cccc(Cl)c2)no1`: the Potency was 14.5 µM (active).

With `CCCCCCCCCCCCCCCc1cccc(O)c1C(=O)O`, the Potency entry was “inactive”.

Turning to `C=C[C@@H]1C[C@]1(NC(=O)[C@@H]1C[C@@H](Oc2ncc(OC)c3ccc(Cl)cc23)CN1C(=O)[C@@H](NC(=O)OC(C)(C)C)C(C)(C)C)C(=O)NS(=O)(=O)C1CC1`, the Potency is 20.5 µM (active).

Take `CCCC[C@H](NC(=O)[C@@H]1[C@@H]2[C@H](CN1C(=O)[C@@H](NC(=O)NC1(CS(=O)(=O)C(C)(C)C)CCCCC1)C(C)(C)C)C2(C)C)C(=O)C(=O)NC1CC1`: the Potency result was “inactive”.

Turning to `O=c1ccn2c(n1)O[C@H]1[C@H](O)[C@@H](CO)O[C@H]12`, the Potency entry is “inactive”.

`O=C(NO)c1cccc(C(=O)NCCc2ccccc2)c1`: the Potency entry was “inactive”.

Turning to `CC(C)CN(C[C@@H](O)[C@H](Cc1ccccc1)NC(=O)[C@@H](NC(=O)CNCc1cccc(F)c1)C(C)(C)C)S(=O)(=O)c1cccc(N)c1`, the Potency result is “inactive”.

`CC(C)c1nc(CN(C)C(=O)N[C@@H](CCN2CCOCC2)C(=O)N[C@H](CC[C@H](Cc2ccccc2)NC(=O)OCc2cncs2)Cc2ccccc2)cs1`: the Potency was 23 µM (active).
